# From PMC11062922 (Nature Chemical Biology, 2023)
# Read-outs that look alike come from different tables or passages of the source.
# What was measured:
# MAP4K2 = conditions: read-out: apparent Kd, n = 1
# MARK3 = conditions: read-out: apparent Kd, n = 1
# [1] = compound concentrations:100 nM and 1000 nM (sheet 'Lestaurtinib' of Supplementary Table 1),run:Lestaurtinib_02364_R3,Plate:MR002
# [2] = compound concentrations:100 nM and 1000 nM (sheet 'Lestaurtinib' of Supplementary Table 1),run:Lestaurtinib_02367_R2,Plate:MR003
# [3] = compound concentrations:100 nM and 1000 nM (sheet 'Lestaurtinib' of Supplementary Table 1),run:Lestaurtinib_02381_R1,Plate:MR004
# [4] = compound concentrations:100 nM and 1000 nM (sheet 'Lestaurtinib' of Supplementary Table 1),run:Lestaurtinib_02407_R1,Plate:MR005
# [5] = compound concentrations:100 nM and 1000 nM (sheet 'Lestaurtinib' of Supplementary Table 1),run:Lestaurtinib_02407_R2,Plate:MR005
# [6] = compound concentrations:100 nM and 1000 nM (sheet 'Lestaurtinib' of Supplementary Table 1),run:Lestaurtinib_02422_R1,Plate:MR006
# [7] = compound concentrations:100 nM and 1000 nM (sheet 'Lestaurtinib' of Supplementary Table 1),run:Lestaurtinib_02422_R2,Plate:MR006
# [8] = compound concentrations:100 nM and 1000 nM (sheet 'Lestaurtinib' of Supplementary Table 1),run:Lestaurtinib_02437_R3,Plate:MR007
# [9] = compound concentrations:100 nM and 1000 nM (sheet 'Lestaurtinib' of Supplementary Table 1),run:Lestaurtinib_02438_R1,Plate:MR008
# [10] = compound concentrations:100 nM and 1000 nM (sheet 'Lestaurtinib' of Supplementary Table 1),run:Lestaurtinib_02438_R2,Plate:MR008
substance,measurement,setting,value
Lestaurtinib,potency estimated from few doses,MAP4K2; [1],260 nM
same,potency estimated from few doses,MAP4K2; [2],163 nM
same,potency estimated from few doses,MAP4K2; [3],163 nM
same,potency estimated from few doses,"MAP4K2; compound concentrations:100 nM and 1000 nM (sheet 'Lestaurtinib' of Supplementary Table 1),run:Lestaurtinib_02381_R3,Plate:MR004",229 nM
same,potency estimated from few doses,MAP4K2; [4],134 nM
same,potency estimated from few doses,MAP4K2; [5],149 nM
same,potency estimated from few doses,"MAP4K2; compound concentrations:100 nM and 1000 nM (sheet 'Lestaurtinib' of Supplementary Table 1),run:Lestaurtinib_02407_R3,Plate:MR005",180 nM
same,potency estimated from few doses,MAP4K2; [6],191 nM
same,potency estimated from few doses,MAP4K2; [7],261 nM
same,potency estimated from few doses,"MAP4K2; compound concentrations:100 nM and 1000 nM (sheet 'Lestaurtinib' of Supplementary Table 1),run:Lestaurtinib_02422_R3,Plate:MR006",163 nM
same,potency estimated from few doses,MAP4K2; [8],29.8 nM
same,potency estimated from few doses,MAP4K2; [9],151 nM
same,potency estimated from few doses,MAP4K2; [10],277 nM
same,potency estimated from few doses,"MAP4K2; compound concentrations:100 nM and 1000 nM (sheet 'Lestaurtinib' of Supplementary Table 1),run:Lestaurtinib_02473_R1,Plate:MR010",197 nM
same,potency estimated from few doses,"MAP4K2; compound concentrations:100 nM and 1000 nM (sheet 'Lestaurtinib' of Supplementary Table 1),run:Lestaurtinib_02473_R2,Plate:MR010",202 nM
same,potency estimated from few doses,"MAP4K2; compound concentrations:100 nM and 1000 nM (sheet 'Lestaurtinib' of Supplementary Table 1),run:Lestaurtinib_02482_R2,Plate:MR011",222 nM
same,potency estimated from few doses,"MAP4K2; compound concentrations:100 nM and 1000 nM (sheet 'Lestaurtinib' of Supplementary Table 1),run:Lestaurtinib_02487_R2,Plate:MR012",182 nM
same,potency estimated from few doses,"MAP4K2; compound concentrations:100 nM and 1000 nM (sheet 'Lestaurtinib' of Supplementary Table 1),run:Lestaurtinib_02487_R3,Plate:MR012",244 nM
same,potency estimated from few doses,"MAP4K2; compound concentrations:100 nM and 1000 nM (sheet 'Lestaurtinib' of Supplementary Table 1),run:Lestaurtinib_02496_R1,Plate:MR013",231 nM
same,potency estimated from few doses,"MAP4K2; compound concentrations:100 nM and 1000 nM (sheet 'Lestaurtinib' of Supplementary Table 1),run:Lestaurtinib_02566_R1,Plate:MR014",259 nM
same,potency estimated from few doses,"MAP4K2; compound concentrations:100 nM and 1000 nM (sheet 'Lestaurtinib' of Supplementary Table 1),run:Lestaurtinib_02566_R2,Plate:MR014",180 nM
same,potency estimated from few doses,"MAP4K2; compound concentrations:100 nM and 1000 nM (sheet 'Lestaurtinib' of Supplementary Table 1),run:Lestaurtinib_02566_R3,Plate:MR014",159 nM
same,potency estimated from few doses,"MAP4K2; compound concentrations:100 nM and 1000 nM (sheet 'Lestaurtinib' of Supplementary Table 1),run:Lestaurtinib_02572_R1,Plate:MR015",196 nM
same,potency estimated from few doses,"MAP4K2; compound concentrations:100 nM and 1000 nM (sheet 'Lestaurtinib' of Supplementary Table 1),run:Lestaurtinib_02572_R3,Plate:MR015",235 nM
same,potency estimated from few doses,"MAP4K2; compound concentrations:100 nM and 1000 nM (sheet 'Lestaurtinib' of Supplementary Table 1),run:Lestaurtinib_02577_R1,Plate:MR016",199 nM
same,potency estimated from few doses,"MAP4K2; compound concentrations:100 nM and 1000 nM (sheet 'Lestaurtinib' of Supplementary Table 1),run:Lestaurtinib_02577_R3,Plate:MR016",131 nM
same,potency estimated from few doses,"MAP4K2; compound concentrations:100 nM and 1000 nM (sheet 'Lestaurtinib' of Supplementary Table 1),run:Lestaurtinib_02584_R3,Plate:MR017",245 nM
same,potency estimated from few doses,"MAP4K2; compound concentrations:100 nM and 1000 nM (sheet 'Lestaurtinib' of Supplementary Table 1),run:Lestaurtinib_02601_R2,Plate:MR018",153 nM
same,potency estimated from few doses,"MAP4K2; compound concentrations:100 nM and 1000 nM (sheet 'Lestaurtinib' of Supplementary Table 1),run:Lestaurtinib_02606_R1,Plate:MR019",184 nM
same,potency estimated from few doses,"MAP4K2; compound concentrations:100 nM and 1000 nM (sheet 'Lestaurtinib' of Supplementary Table 1),run:Lestaurtinib_02606_R2,Plate:MR019",278 nM
same,potency estimated from few doses,"MAP4K2; compound concentrations:100 nM and 1000 nM (sheet 'Lestaurtinib' of Supplementary Table 1),run:Lestaurtinib_02606_R3,Plate:MR019",191 nM
same,potency estimated from few doses,"MAP4K2; compound concentrations:100 nM and 1000 nM (sheet 'Lestaurtinib' of Supplementary Table 1),run:Lestaurtinib_02724_R1,Plate:MR021",279 nM
same,potency estimated from few doses,"MAP4K2; compound concentrations:100 nM and 1000 nM (sheet 'Lestaurtinib' of Supplementary Table 1),run:Lestaurtinib_02724_R2,Plate:MR021",279 nM
same,potency estimated from few doses,"MAP4K2; compound concentrations:100 nM and 1000 nM (sheet 'Lestaurtinib' of Supplementary Table 1),run:Lestaurtinib_02724_R3,Plate:MR021",269 nM
same,potency estimated from few doses,"MAP4K2; compound concentrations:100 nM and 1000 nM (sheet 'Lestaurtinib' of Supplementary Table 1),run:Lestaurtinib_02741_R1,Plate:MR023",191 nM
same,potency estimated from few doses,"MAP4K2; compound concentrations:100 nM and 1000 nM (sheet 'Lestaurtinib' of Supplementary Table 1),run:Lestaurtinib_02741_R3,Plate:MR023",237 nM
same,potency estimated from few doses,"MAP4K2; compound concentrations:100 nM and 1000 nM (sheet 'Lestaurtinib' of Supplementary Table 1),run:Lestaurtinib_02748_R2,Plate:MR024",289 nM
same,potency estimated from few doses,"MAP4K2; compound concentrations:100 nM and 1000 nM (sheet 'Lestaurtinib' of Supplementary Table 1),run:Lestaurtinib_02752_R2,Plate:MR025",134 nM
same,potency estimated from few doses,"MAP4K2; compound concentrations:100 nM and 1000 nM (sheet 'Lestaurtinib' of Supplementary Table 1),run:Lestaurtinib_02752_R3,Plate:MR025",136 nM
same,potency estimated from few doses,"MAP4K2; compound concentrations:100 nM and 1000 nM (sheet 'Lestaurtinib' of Supplementary Table 1),run:Lestaurtinib_02765_R2,Plate:MR026",199 nM
same,potency estimated from few doses,"MAP4K2; compound concentrations:100 nM and 1000 nM (sheet 'Lestaurtinib' of Supplementary Table 1),run:Lestaurtinib_02765_R3,Plate:MR026",158 nM
same,potency estimated from few doses,"MAP4K2; compound concentrations:100 nM and 1000 nM (sheet 'Lestaurtinib' of Supplementary Table 1),run:Lestaurtinib_02766_R2,Plate:MR027",220 nM
same,potency estimated from few doses,"MAP4K2; compound concentrations:100 nM and 1000 nM (sheet 'Lestaurtinib' of Supplementary Table 1),run:Lestaurtinib_02766_R3,Plate:MR027",231 nM
same,potency estimated from few doses,"MAP4K2; compound concentrations:100 nM and 1000 nM (sheet 'Lestaurtinib' of Supplementary Table 1),run:Lestaurtinib_02768_R1,Plate:MR028",190 nM
same,potency estimated from few doses,"MAP4K2; compound concentrations:100 nM and 1000 nM (sheet 'Lestaurtinib' of Supplementary Table 1),run:Lestaurtinib_02768_R3,Plate:MR028",196 nM
same,potency estimated from few doses,"MAP4K2; compound concentrations:100 nM and 1000 nM (sheet 'Lestaurtinib' of Supplementary Table 1),run:Lestaurtinib_02795_R1,Plate:MR022",199 nM
same,potency estimated from few doses,"MAP4K2; compound concentrations:100 nM and 1000 nM (sheet 'Lestaurtinib' of Supplementary Table 1),run:Lestaurtinib_02795_R2,Plate:MR022",146 nM
same,potency estimated from few doses,"MAP4K2; compound concentrations:100 nM and 1000 nM (sheet 'Lestaurtinib' of Supplementary Table 1),run:Lestaurtinib_02795_R3,Plate:MR022",377 nM
same,potency estimated from few doses,"MAP4K2; compound concentrations:100 nM and 1000 nM (sheet 'Lestaurtinib' of Supplementary Table 1),run:Lestaurtinib_02802_R3,Plate:MR029",290 nM
same,potency estimated from few doses,"MAP4K2; compound concentrations:100 nM and 1000 nM (sheet 'Lestaurtinib' of Supplementary Table 1),run:Lestaurtinib_02896_R2,Plate:MR030",215 nM
same,potency estimated from few doses,"MAP4K2; compound concentrations:100 nM and 1000 nM (sheet 'Lestaurtinib' of Supplementary Table 1),run:Lestaurtinib_03172_R2,Plate:MR031",295 nM
same,potency estimated from few doses,"MAP4K2; compound concentrations:100 nM and 1000 nM (sheet 'Lestaurtinib' of Supplementary Table 1),run:Lestaurtinib_03172_R3,Plate:MR031",235 nM
same,potency estimated from few doses,"MAP4K2; compound concentrations:100 nM and 1000 nM (sheet 'Lestaurtinib' of Supplementary Table 1),run:Lestaurtinib_03252_R1,Plate:MR032",130 nM
same,potency estimated from few doses,"MAP4K2; compound concentrations:100 nM and 1000 nM (sheet 'Lestaurtinib' of Supplementary Table 1),run:Lestaurtinib_03260_R1,Plate:MR033",372 nM
same,potency estimated from few doses,"MAP4K2; compound concentrations:100 nM and 1000 nM (sheet 'Lestaurtinib' of Supplementary Table 1),run:Lestaurtinib_03260_R3,Plate:MR033",228 nM
same,potency estimated from few doses,"MARK3; compound concentrations:100 nM and 1000 nM (sheet 'Lestaurtinib' of Supplementary Table 1),run:Lestaurtinib_02364_R1,Plate:MR002",132 nM
same,potency estimated from few doses,MARK3; [1],180 nM
same,potency estimated from few doses,"MARK3; compound concentrations:100 nM and 1000 nM (sheet 'Lestaurtinib' of Supplementary Table 1),run:Lestaurtinib_02367_R1,Plate:MR003",92.8 nM
same,potency estimated from few doses,MARK3; [2],160 nM
same,potency estimated from few doses,MARK3; [3],132 nM
same,potency estimated from few doses,"MARK3; compound concentrations:100 nM and 1000 nM (sheet 'Lestaurtinib' of Supplementary Table 1),run:Lestaurtinib_02381_R2,Plate:MR004",167 nM
same,potency estimated from few doses,MARK3; [4],160 nM
same,potency estimated from few doses,MARK3; [5],151 nM
same,potency estimated from few doses,MARK3; [6],169 nM
same,potency estimated from few doses,MARK3; [7],52.3 nM
same,potency estimated from few doses,"MARK3; compound concentrations:100 nM and 1000 nM (sheet 'Lestaurtinib' of Supplementary Table 1),run:Lestaurtinib_02437_R1,Plate:MR007",151 nM
same,potency estimated from few doses,"MARK3; compound concentrations:100 nM and 1000 nM (sheet 'Lestaurtinib' of Supplementary Table 1),run:Lestaurtinib_02437_R2,Plate:MR007",133 nM
same,potency estimated from few doses,MARK3; [8],23.2 nM
same,potency estimated from few doses,MARK3; [9],196 nM
same,potency estimated from few doses,MARK3; [10],160 nM
same,potency estimated from few doses,"MARK3; compound concentrations:100 nM and 1000 nM (sheet 'Lestaurtinib' of Supplementary Table 1),run:Lestaurtinib_02443_R1,Plate:MR009",202 nM
same,potency estimated from few doses,"MARK3; compound concentrations:100 nM and 1000 nM (sheet 'Lestaurtinib' of Supplementary Table 1),run:Lestaurtinib_02443_R2,Plate:MR009",181 nM
